Sampled rows, rich in hits. Any-hit rate of the full collection: about 5.9%.
RORgamma inh: ROR gamma (mouse) transcription inhibition | Drosophila S2 Gal4-RORgamma UAS-luciferase reporter, 20 h | AID 2551 | 310,000 compounds, 5.4% hits | Potency, µM (top dose mostly 53.6 µM), usual class: inhibitors | P51450; note: nearly all actives have a fitted effect of over 60% in size
Target sequence (P51450 whole entry, looked up, the tested form may be a part): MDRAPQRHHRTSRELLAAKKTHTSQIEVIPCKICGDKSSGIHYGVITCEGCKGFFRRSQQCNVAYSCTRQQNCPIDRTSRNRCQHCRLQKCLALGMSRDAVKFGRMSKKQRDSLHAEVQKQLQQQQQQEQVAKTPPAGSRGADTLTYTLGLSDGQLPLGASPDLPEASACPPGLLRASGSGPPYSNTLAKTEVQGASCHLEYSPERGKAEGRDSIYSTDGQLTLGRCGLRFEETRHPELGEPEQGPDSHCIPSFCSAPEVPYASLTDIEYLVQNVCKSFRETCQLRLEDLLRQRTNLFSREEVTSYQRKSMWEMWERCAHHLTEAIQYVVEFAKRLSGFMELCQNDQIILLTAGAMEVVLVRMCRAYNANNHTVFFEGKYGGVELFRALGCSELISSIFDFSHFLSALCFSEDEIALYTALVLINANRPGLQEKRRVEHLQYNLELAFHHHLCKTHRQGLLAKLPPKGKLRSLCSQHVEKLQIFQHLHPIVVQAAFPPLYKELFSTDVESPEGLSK
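Read-out: Photinus luciferase luminescence; inhibitors lower reporter signal. Insect Schneider cells with Gal4-ROR gamma fusion under metallothionein promoter, UAS reporter; 700 uM final copper sulfate induction, 20 hr, ambient temperature.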
GLP-1R inv ag: inverse agonists of human GLP-1 receptor. P43220. HEK293 GLP-1R CRE-luciferase, luminescence, 24 h; GLP-1R form is constitutively active. Potency, µM (highest dose often 38.3 µM), hits mostly inhibitors. 410,000 compounds, 1.6% hits; note: nearly all actives have a fitted effect of over 55% in size
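Using stably transfected HEK293 (constitutively active GLP-1R, cAMP-luciferase reporter), compounds were incubated 24 hr and luciferase measured by luminescence.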
GLP1R ag: agonists of human GLP-1 receptor. P43220. HEK293 GLP-1R CRE-luciferase, luminescence, 4-6 h; cells express a hypersensitive GLP-1R form. Potency, µM (series often up to 45.6 µM), usual class: activators. 380,000 compounds, 0.007% hits
HEK293 tox: cytotoxicity counter-screen for GLP-1 receptor inverse agonists | 410,000 compounds, 0.13% hits | AID 624418 | HEK293 cAMP-luciferase reporter cells, luminescence, 24 h | Potency, µM (highest dose often 38.3 µM), actives largely listed as inhibitors;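 note: loss of luciferase light is scored as toxicity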
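Cells in DMEM/10% Nu serum/1% pen-strep, 1536-well format. Pre-incubated 12 h, dosed with 23 nL compound, incubated a further 24 h. Luciferase detection, 12 min at room temp, luminescence.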
Gal4-VP16 FLuc: Gal4-VP16 reporter inhibition counter-screen. Drosophila S2 Gal4-VP16 UAS-luciferase, luminescence, 20 h. Potency, µM (series often up to 53.6 µM), actives largely listed as inhibitors. 310,000 compounds, 3.5% hits;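 note: Gal4-VP16 expression switched on by copper sulfate through the metallothionein promoter; nearly all actives have a fitted effect of over 50% in size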
Of the large screens only hits and unclear results are named; the others gave an inactive call. Calls come from the whole dose curve; as a rule, active = well fitted curve in the direction sought with a large enough effect; inconclusive = small, poorly fitted or top-dose-only effect, or another doubt; inactive = no such curve, though single readings can be large; an effect the other way counts as inactive or inconclusive.

CON(C)C(=O)c1nnc2c(n1)[nH]c1ccccc12	none (no result: GLP-1R inv ag, GLP1R ag, HEK293 tox)
CCOc1ccccc1NC(=S)NCc1ccco1	RORgamma inh 10µM, Gal4-VP16 FLuc inconclusive
COc1ccccc1/C=C/C=N/n1c(-c2ccncc2)n[nH]c1=S	RORgamma inh inconclusive, Gal4-VP16 FLuc inconclusive
CCOC(=O)c1c(C)oc2c1c(C(c1ccccc1)N1CCOCC1)c(O)c1ccccc12 (stereo not drawn)	RORgamma inh inconclusive, Gal4-VP16 FLuc 10µM
Cc1cc(C)cc(NC(=O)CN2C(=O)CCc3cc(S(=O)(=O)N4CCCCC4)ccc32)c1	GLP-1R inv ag inconclusive (no result: RORgamma inh, GLP1R ag, Gal4-VP16 FLuc)
Cc1[nH]n2c(=O)c3c(nc2c1-c1ccc(Cl)cc1)CCC3	RORgamma inh 2.2µM, Gal4-VP16 FLuc inconclusive
CCOC(=O)c1cc2c(=O)n3ccccc3nc2n(CC2CCCO2)c1=NC(=O)c1ccc(F)cc1 (stereo not drawn)	none (no result: RORgamma inh, GLP1R ag, Gal4-VP16 FLuc)
Cc1ccc(Cn2c(CNC(=O)c3ccccc3Br)nc3cccnc32)cc1	none (no result: RORgamma inh, GLP1R ag, Gal4-VP16 FLuc)
O=C(N/N=C/c1ccc([N+](=O)[O-])o1)c1sc2ccccc2c1Cl	RORgamma inh 2.5µM, GLP-1R inv ag inconclusive, HEK293 tox inconclusive, Gal4-VP16 FLuc 3.2µM
Cc1ccc(C(=O)NC(=S)Nc2ccccc2C(F)(F)F)cc1	RORgamma inh 4.5µM, GLP-1R inv ag inconclusive, HEK293 tox inconclusive, Gal4-VP16 FLuc inconclusive
O=C(Nc1nnc(-c2ccccc2)o1)c1cc(Cl)sc1Cl	RORgamma inh 2.2µM, Gal4-VP16 FLuc 1.3µM
COc1cc(O)c(C(=O)c2ccccc2)cc1S(=O)(=O)O	none (no result: GLP-1R inv ag, HEK293 tox)
Cc1cc(NC(=O)c2ccccc2-c2ccccc2)ccc1Br	GLP-1R inv ag 10µM
Cc1cc(=O)oc2cc(NC(=O)[C@H](CCCCN)NC(=O)[C@H](CC3CCCCC3)NC(=O)OCC3c4ccccc4-c4ccccc43)ccc12	none (no result: GLP-1R inv ag, GLP1R ag, HEK293 tox)
Cc1ccc(-c2nc(CS(=O)CC(=O)NCc3ccc(Cl)cc3)c(C)o2)cc1 (stereo not drawn)	RORgamma inh 13µM, GLP-1R inv ag inconclusive
O=c1ccc(N=Nc2ccccc2)ccc1O	RORgamma inh inconclusive, GLP-1R inv ag inconclusive, HEK293 tox 11µM, Gal4-VP16 FLuc 3.5µM
COc1ccc(NC(=S)NC(NC(=O)c2cccc3ccccc23)C(Cl)(Cl)Cl)c([N+](=O)[O-])c1 (stereo not drawn)	GLP-1R inv ag inconclusive, HEK293 tox inconclusive
COC(=O)c1c(C)[nH]c(C(=O)/C=C/c2ccc(C)cc2)c1C	RORgamma inh 0.32µM, Gal4-VP16 FLuc 4µM
Cc1nn(-c2ccccc2)c2sc(C(=O)Nc3ccc(Cl)cc3Cl)cc12	none (no result: RORgamma inh, GLP1R ag, Gal4-VP16 FLuc)
Oc1c(N=Nc2ccccc2)sc2ccccc12	Gal4-VP16 FLuc inconclusive
CCCC[C@H]1CCCO[C@@](C(=O)NCc2ccccn2)(C(F)(F)F)C1	none (no result: GLP-1R inv ag, GLP1R ag, HEK293 tox)
COc1ccc(C(NC(=O)C(C)C)c2c(O)ccc3ccccc23)cc1 (stereo not drawn)	GLP-1R inv ag inconclusive, HEK293 tox inconclusive
COCCNC(=S)NNC(=O)CSCc1ccc(Cl)cc1Cl	RORgamma inh 10µM
OCCCNc1cc(-c2ccnc(Nc3cccc(Cl)c3)n2)ccn1	RORgamma inh 1.78µM, GLP-1R inv ag inconclusive, Gal4-VP16 FLuc 1µM
c1ccc2c(c1)ncn2CCN1CCCCC1	none
Cc1ccc(N2C(=O)CS(=O)(=O)C23C(=O)N(Cc2cccc(F)c2)c2ccccc23)cc1Cl (stereo not drawn)	GLP-1R inv ag inconclusive (no result: RORgamma inh, Gal4-VP16 FLuc)
CC[C@H](C)[C@H](NC(=O)CNC(=O)[C@H](C)NC(=O)[C@H](C)N)C(=O)NCC(=O)N[C@H](C(=O)N[C@@H](CC(C)C)C(=O)N[C@H](C(=O)N[C@H](C(=O)O)C(C)C)[C@@H](C)O)[C@@H](C)CC	none (no result: GLP-1R inv ag, GLP1R ag, HEK293 tox)
O=c1[nH]ncc(N2CCCC2)c1Cl	none
CN(Cc1ccc(F)cc1)C(=O)c1cccc(S(=O)(=O)N2CCN(c3ccccc3)CC2)c1	GLP-1R inv ag inconclusive (no result: RORgamma inh, Gal4-VP16 FLuc)
Cc1ccc(NC(=O)C(c2ccccc2)C2CCCC2)cc1 (stereo not drawn)	RORgamma inh inconclusive, GLP-1R inv ag inconclusive, Gal4-VP16 FLuc inconclusive
CN1CCN(c2ncc3nc(-c4ccccc4)c(=O)n(C)c3n2)CC1	none (no result: GLP-1R inv ag, GLP1R ag, HEK293 tox)
COCc1nnc(NC(=O)c2ccc(S(=O)(=O)N(C)c3ccccc3)cc2)o1	RORgamma inh 1.6µM, GLP-1R inv ag inconclusive, Gal4-VP16 FLuc 2.5µM
COc1ccc2nc(C)cc(N/N=C/c3ccc(F)cc3)c2c1	RORgamma inh 4µM, GLP-1R inv ag inconclusive, HEK293 tox inconclusive, Gal4-VP16 FLuc 5µM
O=C(c1ccccc1)C1N=NCC1c1ccc(Cl)cc1 (stereo not drawn)	GLP-1R inv ag 10µM (no result: RORgamma inh, Gal4-VP16 FLuc)

High-throughput results deposited in PubChem BioAssay by National Center for Advancing Translational Sciences (NCATS).
